Source: PubChem BioAssay AID887 (National Center for Advancing Translational Sciences (NCATS), 2007)
Values joined by “and” are separate entries in the source; they are usually repeats but may differ in a detail not shown here. Equal values may be shown once. Screen size: about 74,000 compounds; about 1,100 (1.5%) were called active. Not shown: some 5% with an inconclusive outcome. This excerpt belongs to a sample that is enriched for actives. Values without a mark were called inactive. The call rests on the fitted dose curve; in most records, active means well fitted inhibition curve with a large enough effect; inconclusive means small, poorly fitted or top-dose-only effect; inactive means no such curve, though single readings can be large or run the other way.

What follows are molecules tested against Polyunsaturated fatty acid lipoxygenase ALOX15 (Homo sapiens) (UniProt P16050) (assay: qHTS Assay for Inhibitors of 15-hLO (15-human lipoxygenase)). Details: purified 15hLO-1, xylenol orange hydroperoxide absorbance; series mostly up to 57.1 µM; activity change, negative = inhibition: at the top concentration.
Method in brief: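 Purified human 15hLO-1 (40 nM) in 25 mM Hepes pH 7.5, 0.01% Triton X-100, preincubated 15 min RT with compound, then 50 uM arachidonic acid for 6 min. Hydroperoxide read by ferrous/xylenol orange, 30 min; 573/405 nm absorbance ratio gave progress.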
Further: nearly all actives have a fitted effect of over 55% in size.
On the % scale 0 is the no-effect control and ±100 the full control effect; potency means the concentration at half of the fitted maximal effect.

Chain of Polyunsaturated fatty acid lipoxygenase ALOX15 (Homo sapiens) (P16050 whole entry, looked up): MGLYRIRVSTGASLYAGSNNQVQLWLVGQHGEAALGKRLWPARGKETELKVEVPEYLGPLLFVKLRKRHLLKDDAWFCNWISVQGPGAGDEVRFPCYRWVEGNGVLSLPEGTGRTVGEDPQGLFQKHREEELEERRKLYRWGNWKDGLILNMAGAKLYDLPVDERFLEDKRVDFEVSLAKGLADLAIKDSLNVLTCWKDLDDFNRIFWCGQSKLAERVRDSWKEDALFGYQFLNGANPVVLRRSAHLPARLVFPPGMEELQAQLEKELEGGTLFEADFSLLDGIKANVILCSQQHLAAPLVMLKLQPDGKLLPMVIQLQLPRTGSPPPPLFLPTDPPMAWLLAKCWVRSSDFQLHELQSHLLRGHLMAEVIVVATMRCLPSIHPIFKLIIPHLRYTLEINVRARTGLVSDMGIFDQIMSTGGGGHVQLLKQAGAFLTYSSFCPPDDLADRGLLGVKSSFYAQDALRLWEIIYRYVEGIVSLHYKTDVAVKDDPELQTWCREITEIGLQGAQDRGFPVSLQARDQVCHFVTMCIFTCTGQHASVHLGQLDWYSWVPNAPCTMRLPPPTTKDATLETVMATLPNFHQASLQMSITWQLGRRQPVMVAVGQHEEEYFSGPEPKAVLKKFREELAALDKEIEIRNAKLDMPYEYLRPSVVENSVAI

For `CCCc1nc2c(C)cc(-c3nc4ccccc4n3C)cc2n1Cc1ccc(-c2ccccc2C(=O)O)cc1`, which “activity change, negative = inhibition” value is on record?
Its value is 3%.

With `COc1ccc(C(=O)NC(=O)CSc2nnc(-c3ccco3)n2-c2ccccc2)cc1` as the molecule, how does the “activity change, negative = inhibition” value read?
Its value is 8.82%.

`C[C@H]1CC[C@H](C(=O)O)N[C@@H]1c1ccc(C#Cc2ccccc2)cc1` was tested. Which activity change, negative = inhibition did it give?
Its activity change, negative = inhibition is -4.38% [at 11.4 µM].

For `C[C@@H]1O[C@@H](OC[C@H]2O[C@@H](Oc3c(-c4cccc(O)c4O)oc4cc(O)cc(O)c4c3=O)[C@H](O)[C@@H](O)[C@@H]2O)[C@H](O)[C@H](O)[C@H]1O`, which activity change, negative = inhibition is on record?
Its activity change, negative = inhibition is -3.77% [at 25.6 µM].

With `CN1CCc2nc(-c3ccccc3)c(-c3ccccc3)cc2C1` as the molecule, how does the “activity change, negative = inhibition” value read?
Its value is 3.18% [at 11.4 µM].

`CO[C@H]1COC(=O)[C@H](Cc2ccccc2)NC(=O)C/C=C\[C@@H](C)[C@H](OC)COC(=O)C/C=C\[C@@H]1C` was tested. Which activity change, negative = inhibition did it give?
Its activity change, negative = inhibition is 10.5% [at 11.4 µM].

`CC(C)(C)c1ccc(OC2C=CC(C#Cc3ccccc3)OC2CO)cc1` (stereo not given) was tested. Which activity change, negative = inhibition did it give?
The activity change, negative = inhibition was -12.4% [at 11.4 µM].

`C=C[C@](C)(O)CCC1C(=C)CCC2[C@@](C)(CO)CCC[C@@]12C` (stereo not given in full) was tested. Which “activity change, negative = inhibition” value did it give?
Its value is -22.8%.

With `Cc1ccc2c(c1)C(O)(CC(=O)c1cccnc1)C(=O)N2` (stereo not given) as the molecule, how does the “activity change, negative = inhibition” value read?
Its value is 0.486%.

For `O=C1NS(=O)(=O)c2ccccc21`, which “activity change, negative = inhibition” value is on record?
The value was -9.99%.

With `CC(C)C(N)C(=O)OCCOCn1cnc2c(=O)[nH]c(N)nc21` (stereo not given) as the molecule, how does the “activity change, negative = inhibition” value read?
The value was 13.5%.

Which “activity change, negative = inhibition” value does the source give for `CN1CCC(CNC(=O)c2ccc(-n3c(=O)c(=O)[nH]c4ccccc43)cc2)CC1` here?
Its value is -7.95%.

`CC1(C)OC2CO[C@]3(COS(N)(=O)=O)OC(C)(C)OC3C2O1` (stereo not given in full) was tested. Which activity change, negative = inhibition did it give?
The activity change, negative = inhibition was “inactive”.

`O=C1OCCC=C1[C@@H](O)CCc1ccccc1` was tested. Which activity change, negative = inhibition did it give?
The activity change, negative = inhibition was 9.13% [at 11.4 µM].

`CCC(C(=O)NC1CCCC1)N(C(=O)c1snc(C(N)=O)c1N)c1ccc2c(c1)OCCO2` (stereo not given) was tested. Which Potency did it give?
The Potency was 25.1 µM (active).

Which activity change, negative = inhibition does the source give for `COC(=O)[C@@H]1CC[C@H](C)[C@@H](c2ccc(C)cc2)N1C(=O)c1ccc(/C=N\OC[C@@H](O)COCc2ccco2)cc1` here?
Its activity change, negative = inhibition is -2.65% [at 11.4 µM].

For `COC(=O)NC(c1ccccc1)[C@]1(C(C)=O)CCCC1=O` (stereo not given in full), which activity change, negative = inhibition is on record?
The activity change, negative = inhibition was 9.57% [at 11.4 µM].

Which “activity change, negative = inhibition” value does the source give for `COc1ccc(C(=O)n2nc(-c3ccc(Cl)cc3)nc2N)cc1OC` here?
Its value is 9.61%.

With `N#Cc1ccccc1-n1c(N)c(C(=O)N2CCCC2)sc1=S` as the molecule, how does the Potency read?
The Potency was 20 µM (active).

With `CC(C)(O)CCC(O)[C@@](C)(O)C1CC[C@]2(O)C3=CC(=O)C4CC(O)C(O)C[C@]4(C)C3CC[C@]12C` (stereo not given in full) as the molecule, how does the “activity change, negative = inhibition” value read?
Its value is 0.677%.

How did the “activity change, negative = inhibition” value turn out when `CN(C)CCc1c[nH]c2ccc(Cn3cncn3)cc12` was run?
The value was -7.19%.

For `C=C(C)C1CC=C(CO)CC1` (stereo not given), which Potency is on record?
The Potency was 12.6 µM (active).

Which “activity change, negative = inhibition” value does the source give for `CCOc1ccc2[nH]c(=O)c(CN(Cc3nnnn3CCc3ccccc3)CC3CCCO3)cc2c1` (stereo not given) here?
Its value is -10.3%.

For `CC(C)C(c1nnnn1CCc1ccccc1)N1CCN(C(=O)c2ccco2)CC1` (stereo not given), which “activity change, negative = inhibition” value is on record?
Its value is 4.74%.

With `c1ccc(Oc2ccccc2)cc1` as the molecule, how does the “activity change, negative = inhibition” value read?
The value was -2.93%.

For `CCn1c(SCC(=O)NCC2CCCO2)nc2cc(S(=O)(=O)N3CCCCC3)ccc21` (stereo not given), which “activity change, negative = inhibition” value is on record?
The value was 4.12%.

For `CN1CCCC1CCO[C@@](C)(c1ccccc1)c1ccc(Cl)cc1` (stereo not given in full), which “activity change, negative = inhibition” value is on record?
The value was -10.4%.

For `CCOC(=O)CSC1=C(C#N)C(c2ccco2)C(C(=O)OCc2ccccc2)=C(C)N1` (stereo not given), which “activity change, negative = inhibition” value is on record?
Its value is -23.2%.

`C=CCn1c(SCC(=O)Nc2nc3ccccc3s2)nnc1-c1ccccc1O` was tested. Which Potency did it give?
The Potency was 25.1 µM (active).

`O=C1OC(C(O)CO)C(O)=C1O` (stereo not given) was tested. Which “activity change, negative = inhibition” value did it give?
Its value is 0.473%.

Which activity change, negative = inhibition does the source give for `COc1cccc([C@H]2Oc3ccc(OC)cc3/C(=N\OCC[C@@H]3C=C[C@H](OC(C)=O)[C@H](COC(C)=O)O3)[C@@H]2O)c1` here?
Its activity change, negative = inhibition is 7.41% [at 11.4 µM].

With `CC(C)c1ccc2c(c1)c(SC(C)(C)C)c(CC(C)(C)C(=O)O)n2Cc1ccc(Cl)cc1` as the molecule, how does the Potency read?
Its Potency is 12.6 µM (active).

For `Nc1nc2[nH]c(=O)c(=O)[nH]c2c(=O)[nH]1`, which “activity change, negative = inhibition” value is on record?
Its value is 0.107%.

Which “activity change, negative = inhibition” value does the source give for `Cc1cccc(C(=O)O)c1[N+](=O)[O-]` here?
The value was 2.6%.

How did the Potency turn out when `c1ccc(CSc2nnc(-c3ccco3)c(-c3ccco3)n2)cc1` was run?
Its Potency is 6.31 µM (active).

How did the “activity change, negative = inhibition” value turn out when `COc1ccc(Oc2ncc3nc(C)c(=O)n(-c4ccccc4)c3n2)cc1` was run?
The value was -0.0242%.

With `C=CCn1c(CSc2nc3ccccc3s2)nnc1SCC(=O)NCc1ccco1` as the molecule, how does the “activity change, negative = inhibition” value read?
Its value is -9.16%.

Which activity change, negative = inhibition does the source give for `CO[C@@H]1COC(=O)[C@H](Cc2ccccc2)NC(=O)C/C=C\[C@@H](C)[C@H](OC)COC(=O)[C@@H](C)NC(=O)C/C=C\[C@H]1C` here?
Its activity change, negative = inhibition is 2.31% [at 11.4 µM] and 5.99% [at 11.4 µM].

Which “activity change, negative = inhibition” value does the source give for `Cc1cccc2c3c(ccc12)C1=C(C(=O)C3=O)C(C)CO1` (stereo not given) here?
Its value is -24.2%.

For `O=C(Oc1cc(OC(=O)c2ccccc2)c2c(c1)OC(c1ccc(OC(=O)c3ccccc3)c(OC(=O)c3ccccc3)c1)[C@@H](OC(=O)c1ccccc1)C2)c1ccccc1` (stereo not given in full), which “activity change, negative = inhibition” value is on record?
The value was -3.99%.
